# Test results published in PubChem BioAssay (NCATS).
# Results filed as inconclusive are left out. Entries that show only a call come without a potency. Activity calls are given as the source filed them. Calls follow the shape of the dose curve; as a rule, active = well fitted inhibition curve with a large enough effect; inconclusive = small, poorly fitted or top-dose-only effect; inactive = flat fitted curve, though single readings scatter.
# Target: Aldehyde dehydrogenase, mitochondrial (Homo sapiens) (UniProt P05091)
# Assay: qHTS for Inhibitors of the Aldehyde Dehydrogenase Family (ALDH2) Primary screen (AID 2061308); also: nearly all actives have a fitted effect of over 55% in size
# Details: ALDH2 enzyme inhibition qHTS, 1536-well; series mostly up to 56 µM
SMILES,Potency,"activity change, negative = inhibition"
Cc1cc(O)cc2c1O[C@](C)(CCC[C@H](C)CCC[C@H](C)CCCC(C)C)CC2,inactive,
O=C(/C=C/c1ccc(O)cc1)OCC1OC(O)C(OC2OC(CO)C(O)C(O)C2O)C(O)C1O (stereo not given),inactive,
CC1=CCC[C@@H]2[C@](CCc3ccoc3)(C(=O)O)[C@H](C)CC[C@@]12C,inactive,
Cc1ccc2c(Nc3ccc(Cl)cc3)nccc2c1Nc1ncccc1-c1ncnc2nc[nH]c12,inactive,
COc1c(/C=C/C(C)(C)O)ccc2c1C(=O)OCc1cc(C)cc(O)c1O2,inactive,
CC(C)(O)C(=O)N1CCN(c2ccc(C(F)(F)F)c(C3=C(c4c[nH]c5ccccc45)C(=O)NC3=O)c2)CC1,inactive,
CC(O)/C=C/C1(O)C(C)C(O)C(O[C@@H]2O[C@H](CO)[C@@H](O)[C@H](O)[C@H]2O)CC1(C)C (stereo not given in full),inactive,
CC(C)=CCC[C@](C)(O[C@@H]1O[C@H](CO[C@@H]2O[C@@H](CO)[C@H](O)[C@H]2O[C@@H]2OC[C@@H](O)[C@H](O)[C@H]2O)[C@@H](O)[C@H](O)[C@H]1O)[C@H]1CC[C@]2(C)[C@@H]1[C@H](O)CC1[C@@]3(C)CC[C@H](O[C@@H]4O[C@H](CO)[C@@H](O)[C@H](O)[C@H]4O[C@@H]4O[C@H](CO)[C@@H](O)[C@H](O)[C@H]4O)C(C)(C)C3CC[C@]12C (stereo not given in full),,1.66% [at 11.2 µM] (inactive)
O=C(Nc1ccccc1C(=O)Nc1ccc(CCO)cc1)c1ccc([N+](=O)[O-])cc1,inactive,
COc1cc(O)c2c(c1)C1=CC(O)C(O)CC1(C)OC2=O (stereo not given),inactive,
CC(C)(O)/C=C/CC(C)(O)C1C(O)CC2(C)C3CCC4C(C)(C)C(=O)CCC4(C)C3CCC12C (stereo not given),inactive,
CC(C)c1cc(-c2ccc(F)c3ccccc23)nc(N)n1,inactive,
CC(C)c1noc(C2CCN(c3ncnc(Nc4ccc(S(C)(=O)=O)cc4F)c3[N+](=O)[O-])CC2)n1,inactive,
CC(C(O)/C=C/C(C)(C)O)C1CCC2(C)C3C(=O)C=C4C(CCC(O)C4(C)C)C3(C)CCC12C (stereo not given),inactive,
CC/C=C/CC1=C(CCCCCCCC(=O)O)CCC1=O,inactive,
COc1ccc(S(=O)(=O)N2CCC[C@H]2C(=O)Nc2cc(C)cc(C)c2)cc1,inactive,
CC1OC(OC2C(C)OC(OC3C(O)C(CO)OC(O[C@H]4CC[C@@]5(C)C(CC[C@]6(C)C5CC=C5C7[C@@H](C)[C@H](C)CC[C@]7(C(=O)O)CC[C@]56C(=O)O)C4(C)C)C3O)C(O)C2O)C(O)C(O)C1O (stereo not given in full),inactive,
CC(=O)O[C@@H]1[C@@H](O)[C@H](O[C@H]2CC[C@]34C[C@]35CC[C@]3(C)[C@@H]([C@@]6(C)CC[C@@H](C(C)(C)O)O6)[C@@H](O)C[C@@]3(C)[C@@H]5C[C@H](O[C@@H]3O[C@H](CO)[C@@H](O)[C@H](O)[C@H]3O)[C@H]4C2(C)C)OC[C@H]1O,inactive,
CC(C)=C1C[C@@]2(C)C(=CC1=O)CC[C@@H](OC(=O)/C(C)=C/CO)[C@@H]2C,inactive,
CCC(C)C(=O)OC[C@H]1O[C@H](O[C@H]2O[C@H](CO)[C@@H](O)[C@H](O)[C@H]2O)[C@H](O)[C@@H](O)[C@@H]1O (stereo not given in full),inactive,

SMILES,Potency,"activity change, negative = inhibition"
COc1cc(C(C)=O)ccc1O[C@@H]1O[C@H](CO)[C@@H](O)[C@H](O)[C@H]1O,inactive,
COC(=O)C1=CO[C@@H](O)C2C(CO)=CCC12 (stereo not given in full),inactive,
Cc1noc(-c2ccc(-c3ccc(CC(=O)O)cc3)cc2)c1NC(=O)O[C@H](C)c1ccccc1,inactive,
CC(=O)O[C@@H]1[C@@H](OC(C)=O)[C@H](C)O[C@@H](O[C@H]2[C@@H]3C=CO[C@@H](O[C@@H]4O[C@H](CO)[C@@H](O)[C@H](O)[C@H]4O)[C@@H]3[C@@]3(CO)O[C@@H]23)[C@@H]1OC(=O)/C=C/c1ccccc1,inactive,
CC12CCC(C(OC3OC(COC4OCC(O)(CO)C4O)C(O)C(O)C3O)C1)C(C)(C)O2 (stereo not given),inactive,
COc1ccc(C(=O)Nc2ncc(-c3ccc(C(=O)O)cc3)s2)cc1,inactive,
C=C(C(=O)O)[C@@H]1CC=C(CCC(C)=O)[C@@H](C)CC1,inactive,
CC(=O)OCC(=O)O[C@@H]1[C@H]2[C@@H](OC(=O)c3ccccc3)[C@@H](C)C[C@]2(O)[C@H](OC(C)=O)C2(C)[C@H]3CC(C)(C)C(=O)[C@@H]3CC1(OC(C)=O)[C@@H]2OC(C)=O (stereo not given in full),inactive,
COC(=O)C1=C[C@@H](O)[C@@H](O)[C@H](O[C@@H]2O[C@H](CO)[C@@H](O)[C@H](O)[C@H]2OC(=O)/C=C/c2ccccc2)C1,inactive,
COc1ccccc1-c1cc(Nc2cccc(CS(N)(=O)=O)c2)ncn1,inactive,
CC1CCC(=O)CC(O)C(O)CC(=O)O1 (stereo not given),inactive,
CC(=O)OC1C(c2ccccc2)CCC(c2ccccc2)C1OC(C)=O (stereo not given),inactive,
CCC(=O)N[C@@H]1Cc2ccccc2[C@H](c2ccccc2)C1,inactive,
C=C1Cc2c(Cl)cc3[nH]c4c5c3c2[C@@]2(O)[C@@H]1C[C@@H]2C(C)(C)O[C@H]5C1CC[C@@]2(O)[C@@]35O[C@@H]3[C@H]3OC(C)(C)[C@H]3O[C@H]5CC[C@]2(C)[C@@]41C (stereo not given in full),inactive,
N#Cc1cc(CN2CCC(Nc3ncnc4sc(Cl)cc34)CC2)ccc1F,inactive,
Cc1coc2c1CC1OC1(C)CCC1OC1(C)C2 (stereo not given),inactive,
CC(=O)c1ccc(O[C@@H]2O[C@H](CO[C@@H]3OC[C@@H](O)[C@H](O)[C@H]3O)[C@@H](O)[C@H](O)[C@H]2O)cc1,inactive,
Cc1c(O)cc2c(c1O)COC1(O)CCCOC21 (stereo not given),inactive,
CCOc1cccc(NC(=O)c2ccc(N3CCCC3)c(C(F)(F)F)c2)c1,inactive,
CC(=O)O[C@H](C[C@@H](C)[C@H]1C(=O)[C@H](O)[C@@]2(C)[C@@H]3CCC4C(C)(C)[C@@H](O[C@@H]5OC[C@H](O)[C@H](O)[C@H]5O)CC[C@@]45C[C@@]35CC[C@]12C)[C@@H]1OC1(C)C (stereo not given in full),inactive,
